Most compounds without a hit are left out; they make up all but 2.4% or so of the library.
Pol eta inh-1: qHTS for Inhibitors of Polymerase Eta | DNA polymerase eta (Homo sapiens), Q9Y253 | Potency, µM (doses to about 114 µM), for the others: at the highest dose activity change, negative = inhibition, usual class: inhibitors | recombinant Pol eta, fluorescent DNA replication assay | hit rate 1.2% among 390,000; note: % is set by controls: 0 for no effect and ±100 for the full control effect
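Pol eta (10 nM) was preincubated with compounds for 15 min at room temperature, after which fluorescent replication substrate (50 nM final) was added to start the reaction. Fluorescence was read kinetically at 0 and 10 min.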
POLI inh: qHTS for Inhibitors of Polymerase Iota. AID 588590, 2011. Potency, µM (titrated, usually from 115 µM), for the others: at the top dose activity, negative = inhibition, most hits filed as inhibitors. Pol iota fluorescent replication assay, 10 min. hit rate 1% among 390,000
Target sequence (Q9UNA4 whole entry, looked up): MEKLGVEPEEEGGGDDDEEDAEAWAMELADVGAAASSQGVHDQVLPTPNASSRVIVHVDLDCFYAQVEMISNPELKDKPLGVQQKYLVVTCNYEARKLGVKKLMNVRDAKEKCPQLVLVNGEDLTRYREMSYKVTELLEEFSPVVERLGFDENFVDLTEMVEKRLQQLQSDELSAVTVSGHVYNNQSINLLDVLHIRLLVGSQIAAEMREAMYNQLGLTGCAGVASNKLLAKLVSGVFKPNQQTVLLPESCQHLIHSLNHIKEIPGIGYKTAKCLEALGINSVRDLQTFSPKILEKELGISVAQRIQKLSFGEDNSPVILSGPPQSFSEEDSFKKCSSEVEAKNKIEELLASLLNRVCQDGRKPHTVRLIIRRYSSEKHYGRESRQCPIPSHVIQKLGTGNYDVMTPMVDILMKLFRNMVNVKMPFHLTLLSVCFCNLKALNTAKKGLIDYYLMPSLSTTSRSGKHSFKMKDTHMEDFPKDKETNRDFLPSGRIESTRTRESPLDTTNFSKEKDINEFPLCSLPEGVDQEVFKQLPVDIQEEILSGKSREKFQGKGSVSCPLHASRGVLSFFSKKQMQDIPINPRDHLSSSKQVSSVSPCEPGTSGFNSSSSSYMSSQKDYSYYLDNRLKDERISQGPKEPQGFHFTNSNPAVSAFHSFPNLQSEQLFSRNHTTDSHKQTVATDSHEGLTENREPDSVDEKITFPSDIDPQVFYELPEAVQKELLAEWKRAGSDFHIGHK
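Fluorescent replication assay read twice, at 0 min and 10 min after adding 50 nM (final) substrate. Enzyme (10 nM) and compounds were first incubated 15 min at room temperature; enzyme-free buffer wells were negative controls.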
POLB inh: qHTS Assay for Inhibitors of DNA Polymerase Beta; Pol beta primer extension/strand displacement, fluorescence kinetic; Potency, µM (highest dose often 114 µM), for inactives: at the highest dose activity change, negative = inhibition, hits mostly inhibitors; hit rate 1.3% among 340,000; note: % is set by controls: 0 for no effect and ±100 for the full control effect
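Curves were derived by four-parameter Hill fits of normalized qHTS data. The kinetic fluorescent primer-extension read was taken at 0 and 10 min after 50 nM substrate, following a 15 min room-temperature preincubation of 10 nM enzyme with compounds.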
GLS inh: qHTS for Inhibitors of Glutaminase (GLS); Glutaminase kidney isoform, mitochondrial (Homo sapiens), O94925; GLS enzymatic activity, qHTS titration; Potency, µM (series often up to 45.5 µM), inactives show at the highest dose activity change, negative = inhibition, usual class: inhibitors; hit rate 0.21% among 410,000; note: % is set by controls: 0 for no effect and ±100 for the full control effect
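hKGA in 45 mM KH2PO4 pH 8.2, 0.02% Tween-20 with pin-transferred compounds; 1 mM L-glutamine (stock) plus glutamate oxidase/HRP/Amplex Red coupling added. Fluorescence read initially and after 30 min at RT.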
APEX1 inh: qHTS Assay for Inhibitors of the Human Apurinic/apyrimidinic Endonuclease 1 (APE1); DNA repair nuclease/redox regulator APEX1 (Homo sapiens), P27695; hit rate 0.35% among 350,000; Potency, µM (titrated, usually from 65.8 µM), for the others: at the highest dose activity change, negative = inhibition, usual class: inhibitors; recombinant APE1, TAMRA/BHQ-2 abasic DNA cleavage fluorescence;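 note: plate controls were vehicle for no effect and reference inhibitor for full effect; nearly all actives have a fitted effect of over 55% in size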
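APE1 at 0.75 nM final was preincubated with compound 15 min at room temperature, then 50 nM double-stranded THF abasic-site substrate (5'-TAMRA/3'-BHQ-2) was added. Fluorescence (ex 525/em 598 nm) was read kinetically; third-minus-first read gave activity.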
Pol kappa inh-1: qHTS for Inhibitors of Polymerase Kappa | purified Pol kappa, fluorescent DNA synthesis assay, 10 min | Potency, µM (series often up to 107 µM), for inactives: at the highest dose activity, negative = inhibition, hits mostly inhibitors | hit rate 0.53% among 400,000; note: % is set by controls: 0 for no effect and ±100 for the full control effect
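10 nM Pol kappa preincubated 15 min at room temperature with compounds, then reaction started with substrate at 50 nM final. Fluorescence read kinetically at 0 and 10 min; buffer-only wells served as negative control.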
Pol kappa inh-2: qHTS for Inhibitors of Polymerase Kappa: Confirmatory Assay for Cherry-picked Compounds | shares compounds with Pol eta inh-1 | purified Pol-kappa, fluorescent strand-displacement substrate | Potency, µM, usual class: inhibitors | hit rate 76% among 920 | AID 720501, 2013
Pol eta inh-2: qHTS for Inhibitors of Polymerase Eta: Confirmatory Assay for Cherry-picked Compounds; hit rate 64% among 2,600; Potency, µM, most hits filed as inhibitors; AID 720502, 2013; shares compounds with Pol eta inh-1; Pol eta primer extension, TAMRA/BHQ fluorescence, 10 min
An asterisk follows results filed as active; ? = inconclusive; nt = no result given; [ ] = dose if it differs, or a comment. Calls come from the whole dose curve; as a rule, active = well fitted curve in the direction sought with a large enough effect; inconclusive = small, poorly fitted or top-dose-only effect, or another doubt; inactive = no such curve, though single readings can be large; an effect the other way counts as inactive or inconclusive. Potency is the fitted concentration of half-maximal effect.

SMILES | Pol eta inh-1 | POLI inh | POLB inh | GLS inh | APEX1 inh | Pol kappa inh-1 | Pol eta inh-2 | others
Cc1cc(/C=C2\C(=O)NC(=O)N(c3ccc(F)cc3)C2=O)c(C)n1-c1cccc(C(=O)O)c1 | 22µM* | 22µM* | 28µM* | ? | 5% | ? | ? | Pol kappa inh-2=38*
Cc1ccc2c(Cl)cc(Cl)c(OCC(=O)N(C(C)C)C(C)C)c2n1 | -8% | 103% | -12% | -17% | ? | -10% | nt
O=C1NC(=S)NC(=O)C1C(=O)Nc1ccccc1 | nt | nt | nt | nt | 9% | -9%[60.1 µM] | nt
CN1C(=O)NC(=O)/C(=C/c2ccc([N+](=O)[O-])s2)C1=O | 22µM* | ? | ? | -11% | ? | ? | 76*
CC(C)c1ccc(N2C(=O)CC(=O)NC2=O)cc1 | -5% | 11% | 38% | -1% | 8% | -10% | nt
O=C(Nc1ccc(Oc2ccc(Cl)cc2)c(Cl)c1)c1cc(I)cc(I)c1O | ? | ? | 6% | -7% | -10% | -25% | ? | Pol kappa inh-2=13*
COc1ccc(CNC(=O)C(NC(C)=O)C(C)C)cc1OC (centres undefined) | -24% | 30% | 1% | -8% | -1% | -2% | nt
COc1ccc(C=C2C(=O)NC(=S)NC2=O)cc1 | -4% | -3% | nt | -20% | nt | -10% | nt
O=C(O)c1ccccc1-c1ccc(C=C2C(=O)N(c3ccccc3)C(=S)N(c3ccccc3)C2=O)o1 | 18µM* | ? | 45µM* | 8.9µM* | 20% | ? | 34* | Pol kappa inh-2=17*
O=[N+]([O-])c1ccc(N2CCCCCC2)c2nonc12 | ? | 28µM* | 20µM* | 5% | -55% | ? | 60*
O=C1NC(=S)NC(=O)C1=Cc1cccc2cc3ccccc3cc12 | 50µM* | 35µM* | -4% | -5% | -10% | -4% | ?
Oc1c(Cl)c(Cl)cc(Cl)c1Cl | nt | nt | nt | nt | 3% | nt | nt
Cc1cc(/C=C2\C(=O)NC(=O)N(c3ccccc3)C2=O)c(C)n1-c1ccc(C(=O)O)c(Cl)c1 | 10µM* | ? | 22µM* | -15% | -40% | ? | 34* | Pol kappa inh-2=19*
O=C1NC(=O)N(CCC2=CCCCC2)C(=O)/C1=C/c1cccs1 | ? | ? | ? | -13% | ? | -40% | ?
Cc1cc(C)cc(N2C(=O)NC(=O)/C(=C\C=C\c3ccco3)C2=O)c1 | 18µM* | 22µM* | 28µM* | 14% | 12% | 40µM* | 30* | Pol kappa inh-2=19*
CCOC(=O)COc1ccc(/C=C2\C(=O)NC(=S)N(c3ccc(OC)cc3)C2=O)cc1OC | -9% | -12% | -21% | -14% | 21% | 7% | nt
CC1=C(O)C(=O)C=C2C1=CC=C1C2(C)CCC2(C)C3CC(C)(C(=O)O)CCC3(C)CCC12C (centres undefined) | 7.9µM* | 3.5µM* | nt | ? | nt | 32µM* | 34*
O=C1NC(=O)C(=Cc2ccc(SC3CCCCC3)o2)C(=O)N1 | 20µM* | 10µM* | 20µM* | -5% | ? | -90% | 48*
Cc1ccc(N2C(=O)NC(=O)/C(=C/C=C/c3ccco3)C2=O)cc1 | ? | 11µM* | 32µM* | 24% | ? | 20µM* | ?
c1ccc(N2CCN(c3ccccc3)CC2)cc1 | nt | 3% | nt | nt | nt | -4% | nt

Source: PubChem BioAssay (National Center for Advancing Translational Sciences (NCATS))
